Records with an inconclusive call do not appear. Activity calls are given as the source filed them. The call rests on the fitted dose curve; in most records, active means well fitted inhibition curve with a large enough effect; inconclusive means small, poorly fitted or top-dose-only effect; inactive means flat fitted curve, though single readings scatter.
system: CRL-7250; assay: qHTS assay to identify novel small-molecules to repurpose for Merkel cell carcinoma treatment (AID 1296009); settings: MCC and control cell lines, CellTiter-Glo viability, 72 h; series mostly up to 92 µM; activity change, negative = cytotoxicity: at the top concentration; further: nearly all actives have a fitted effect of over 60% in size
Summary of the method: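 Cell viability, measured as CellTiter-Glo luminescence, was normalized between DMSO and no-cell wells. The cells had been exposed to 8- or 11-point compound dilutions for 72 hr at 37 degree celsius.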

| Structure (SMILES) | outcome |
| --- | --- |
| C[C@@H]1CC[C@]2(C(=O)OC3OC(CO)C(O)C(O)C3O)CC[C@]3(C)C(=CCC4[C@@]5(C)CC[C@H](O)[C@](C)(C(=O)O)C5CC[C@]43C)C2[C@]1(C)O (stereo partly specified) | inactive [at 17.4 µM] |
| CN1CCN(C2=Nc3ccccc3Nc3ccc(OS(=O)(=O)C(F)(F)F)cc32)CC1 | inactive |
| COC(=O)c1c(CC=C(C)C)c(OC2OC(CO)C(O)C(O)C2O)c2ccccc2c1OC1OC(CO)C(O)C(O)C1O (stereo unspecified) | inactive [at 17.4 µM] |
| COc1cc(/C=C/C(=O)O[C@H]2[C@H](O)[C@@H](CO)O[C@@]2(CO)O[C@H]2O[C@H](CO)[C@@H](O)[C@H](O)[C@H]2O)cc(OC)c1O | inactive [at 17.4 µM] |
| COc1ccc(C2COc3cc(O)ccc3C2)c(O)c1OC (stereo unspecified) | inactive |
| COc1ccc2c(c1)O[C@H](O[C@@H]1O[C@H](CO)[C@@H](O)[C@H](O)[C@H]1O)C(=O)N2 | inactive |

From PubChem BioAssay (NCATS)
